Assay results from publication PMC4552634, “A New Set of Chemical Starting Points with Plasmodium falciparum Transmission-Blocking Potential for Antimalarial Drug Discovery” (PLoS ONE, 2015).
Out of some 13,000 compounds screened, about 3,200 (25%) showed an effect of 50% or more. The list shows a part of the results.

Test system: P. falciparum stage V gametocytes
Set-up: BacTiter-Glo ATP luminescence viability of purified stage V gametocytes in 384-well plates, per cent inhibition versus DMSO
Conditions: 48 h, 5 µM; inhibitor

Row | Structure (SMILES) | % Inhibition
1 | CCOCc1cn(CC(=O)c2ccc(-c3ccccc3)cc2)c(C)nc1=N [TCMDC-124243] | -19.83%
2 | Oc1cccc(-c2nc(-c3cccc(I)c3)c(-c3ccc(-c4nc(-c5cccc(O)c5)[nH]c4-c4cccc(I)c4)cc3)[nH]2)c1 [TCMDC-125665] | 42.71%
3 | O=C1C(c2ccccc2)=C(Nc2cccc(OC(F)(F)C(F)F)c2)c2ccccc21 [TCMDC-125498] | 65.78%
4 | CC(=O)NC1=NC(C)(C)N(OCc2ccc(Cl)c(Cl)c2)C(NC(C)=O)=N1 [TCMDC-131594] | -1.877%
5 | CNC(=O)C1Cc2c([nH]c3c(C)cccc23)C2(N1)C(=O)Nc1ccc(OC(F)(F)F)cc12 (centres unmarked) [TCMDC-140663] | 46.7%
6 | CCN1CCN(CCCNc2c3ccc(Cl)cc3nc3ccc(O)cc23)CC1 [TCMDC-137583] | 70.77%
7 | O=C(/C=C/c1ccc(-c2nc3cc(F)c(F)cc3[nH]2)cc1)NCc1ccc(Cl)c(Cl)c1 [TCMDC-140462] | 80.74%
8 | CN1CCC(NCc2ccc(-c3ccc(S(=O)(=O)NCc4ccccc4)cc3)cc2)CC1 [TCMDC-132227] | 101.8%
9 | Cn1cccc1C(=O)NCC(CCNc1cc(=O)c2ccccc2[nH]1)NCc1cc(Br)cc(Br)c1 (centres unmarked) [TCMDC-140218] | -44.96%
10 | CNC(=O)c1cnc(Nc2ccc(OCC(O)CN(C)C)cc2)nc1Nc1cccc([N+](=O)[O-])c1 (stereo not drawn) [TCMDC-141392] | 55.28%
11 | CC(C)(C)c1ccc(NC(=O)N[C@@H]2CCN(c3ccnc4ccccc34)C2)cc1 [TCMDC-141573] | 101%
12 | CS(=O)(=O)NCCCNCc1cccc(-c2ccc(-c3nc4cc(C(F)(F)F)ccc4[nH]3)s2)c1.O=C(O)C(F)(F)F [TCMDC-133083] | -25.93%
13 | COC(=O)c1cc(OC2CCOC2=O)cc2c1OC(C)(C)O2 (centres unmarked) [TCMDC-131234] | 42.88%
14 | CC1(C(=O)Nc2ccc([N+](=O)[O-])cc2O)CC2c3ccccc3C1c1ccccc12 (centres unmarked) [TCMDC-124076] | -1.633%
15 | COc1ccc2ncc(F)c(CCN3CC[C@@H](CNCc4nc5c(cc4C)SCC(=O)N5)C3)c2n1 [TCMDC-136056] | 97.91%
16 | CC(C)[C@H](NC(=O)c1c(CN2CCC(N3CCCCC3)CC2)c(-c2ccccc2)nc2cc(O)ccc12)c1ccccc1 [TCMDC-140676] | 20.63%
17 | COc1ccc(CC(=O)Nc2ccc(Nc3nc(C)cc(N(C)C)n3)cc2)cc1 [TCMDC-124973] | 14.2%
18 | CC(=O)N(Cc1ccccc1-c1ccc(CNCCc2ccccc2)cc1)C1CCN(Cc2ccccc2)CC1 [TCMDC-140525] | 102.9%
19 | O=C(/C=C/c1ccc(Cl)c(Cl)c1)NCCCCCCN1CCN(C(=O)Nc2cccc(Cl)c2)CC1 [TCMDC-135831] | -35.92%
20 | COc1ccc(CNC2Cc3ccccc3C2)cc1-c1cccc(S(=O)(=O)NCCN2CCCC2)c1 [TCMDC-132269] | 112.5%
21 | Cc1cc(-c2ccc3c(c2)CCN(CCC2CCC(NC(=O)/C=C/c4cccc(F)c4)CC2)CC3)on1 (centres unmarked) [TCMDC-139973] | -71.57%

Row | Structure (SMILES) | % Inhibition
22 | COc1ccc2nccc([C@@H](O)CN3CCC(NC(=O)[C@@H]4Cc5ccccc5CN4C(=O)OC(C)(C)C)CC3)c2c1 [TCMDC-141035] | 29.65%
23 | COC(=O)CCn1c(C2CCN(CC3CCC(NC(=O)/C=C/c4ccc(Cl)c(Cl)c4)CC3)CC2)nc2ccccc21 (centres unmarked) [TCMDC-140309] | -7.996%
24 | CN1CCC(COC(=O)C(O)(c2ccccc2)c2ccccc2)C1 (centres unmarked) [TCMDC-131375] | 2.294%
25 | O=C(NC1CC1)c1cnc(N2CCN(Cc3ccc(Cl)cc3)CC2)c(Cl)c1 [TCMDC-134601] | 8.945%
26 | COc1cc2nc(NCCc3ccccc3)nc(NCc3cnn(C)c3C)c2cc1OC [TCMDC-135459] | 100.1%
27 | Cc1cccc(Nc2nccc(NCC(O)c3ccc(C(F)(F)F)cc3)n2)c1 (stereo not drawn) [TCMDC-136592] | -12.82%
28 | CC(=O)N(C)c1cccc(C(=O)Nc2ccc(-c3cccc(-c4nc5ccc(C(F)(F)F)cc5[nH]4)c3)cc2)c1 [TCMDC-137070] | -32.74%
29 | CC(C)COc1cc(C(=O)Nc2cnc3ccccc3c2)ccc1[N+](=O)[O-] [TCMDC-139142] | 13.84%
30 | Cc1ccccc1C1CCN(C2CCC(NC(=O)/C=C/c3ccc4c(c3)OC(F)(F)O4)CC2)CC1 (stereo not drawn) [TCMDC-133520] | -82.53%
31 | N#Cc1ccc(-c2ccc(C(=O)NCCCCN3CCC(c4nc5ccccc5[nH]4)CC3)cc2)cc1 [TCMDC-133362] | 24.39%
32 | NOCCCOc1ccc(Cl)cc1 [TCMDC-123471] | 6.801%
33 | CSc1nnc2n(Cc3ccccc3)c(=O)c3c(n12)-c1ccccc1CC31CCCCC1 [TCMDC-125076] | -1.112%
34 | O=C(Nc1ccc(S(=O)(=O)N2CCCC2)cc1)c1cc(-c2cccnc2)nc2ccc(Cl)cc12 [TCMDC-124359] | -22.21%
35 | CS(=O)(=O)NCCCNCc1cccc(-c2cccc(-c3nc4cc(C(F)(F)F)ccc4[nH]3)c2)c1.O=C(O)C(F)(F)F [TCMDC-133086] | -10.1%
36 | COc1cc(NC(=O)/C=C/c2cccc3ccoc23)ccc1OCCN(C(C)C)C(C)C [TCMDC-139958] | 3.846%
37 | Cn1cccc1CCNCc1ccc(-c2cccc(-c3nc4cc(F)ccc4[nH]3)c2)cc1.O=C(O)C(F)(F)F [TCMDC-132684] | 7.89%
38 | Cl.Oc1ccc(C2CNCCc3c2cc(O)c(OCc2ccccc2)c3Cl)cc1 (centres unmarked) [TCMDC-141979] | 17.32%
39 | CCN1CCN(CCCCNc2c3ccccc3nc3ccccc23)CC1 [TCMDC-137570] | 80.96%
40 | Cc1cccc2[nH]c(-c3cccc(-c4cccc(NC(=O)NCc5cccc(F)c5)c4)c3)nc12 [TCMDC-133291] | 37.78%
41 | O=C(Nc1ccc(-c2oc(C(=O)NCCc3cccc(Cl)c3)cc2-c2ccncc2)cc1)Nc1cccc(Cl)c1 [TCMDC-135809] | -31.28%
